Sampled rows, rich in hits. Any-hit rate of the full collection: about 3.6%.
Nrf2 ARE act = Nrf2 pathway activation; 410,000 compounds, 0.31% hits; AREc32 ARE-luciferase reporter (MCF7-derived line), luminescence, 24 h; Potency, µM (doses to about 46.1 µM), actives largely listed as activators; AID 624171; note: nearly all actives have a fitted effect of over 65% in size
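Cells of the AREc32 ARE-luciferase line are plated in OPTI-MEM containing 5% FBS and left overnight at 37 deg C. Compounds are pinned in, incubation continues 24 hr, and firefly luciferase signal is then measured.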
Nrf2 inh = inhibitors of Nrf2 signaling. Potency, µM (series often up to 46 µM), hits mostly inhibitors. 360,000 compounds, 2.1% hits. A549 ARE-Fluc reporter, luciferase luminescence, 18-24 h; note: nearly all actives have a fitted effect of over 60% in size
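Nrf2 activity is the BugLite luminescence, read 15 min after reagent at room temperature, following CellTiter-Fluor cytotoxicity readout (30 min, 37C). Compound titrations were applied for 18-24 h to 5000 A549 ARE_Fluc cells/well in 5% FBS OPTI-MEM.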
HepG2 tox = kills HepG2 cells in TGF-b inhibitor counter-screen; HepG2 CAGA-GFP viability, ATP luminescence, 18 h; Potency, µM (series often up to 46.1 µM), actives largely listed as cytotoxic; 410,000 compounds, 0.76% hits
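HepG2 CAGA-GFP cells (1000/well, DMEM with 1% FBS) received compound, then TGF-beta at 500 pg/mL final, and were incubated 18 hours at 37 degrees C. Viability was read by CellTiter-Glo luminescence. Media-only wells were set as complete cell-killing and DMSO as no toxicity.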
A549 viability = A549 cytotoxicity, counter-screen for Nrf2 inhibitors; A549 ARE-Fluc cells, CellTiter-Fluor viability, 18-24 h; 390,000 compounds, 0.16% hits; Potency, µM (series often up to 46 µM), actives largely listed as inhibitors
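A549 ARE-Fluc cells in 5% FBS OPTI-MEM, 5000 cells/well, rested 2 h then exposed to compounds in concentration-response for 18-24 h at 37 °C. Viability by CellTiter-Fluor fluorescence (Ex 405/Em 525) after 30 min; luciferase luminescence (BugLite, 15 min, RT) read afterwards.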
TGFb inhibitor = inhibitors of TGF-b signaling | HepG2 CAGA-GFP TGF-b/SMAD3 reporter, GFP fluorescence, 18 h; TGF-beta stimulated, 500 pg/mL final | Potency, µM (series often up to 46.1 µM), most hits filed as inhibitors | 410,000 compounds, 1.2% hits; note: nearly all actives have a fitted effect of over 65% in size
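First, reporter cells (HEPG2 CAGA-GFP) rested 2 h at 37 degrees C. Next, compounds were pinned in and TGF-beta added to 500 pg/mL final. After 18 h, GFP was imaged per cell and summed per well.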
Of the large screens only hits and unclear results are named; the others gave an inactive call. Calls come from the whole dose curve; as a rule, active = well fitted curve in the direction sought with a large enough effect; inconclusive = small, poorly fitted or top-dose-only effect, or another doubt; inactive = no such curve, though single readings can be large; an effect the other way counts as inactive or inconclusive.

Cc1ccc(Cn2ncc(Cl)c(Cl)c2=O)cc1	Nrf2 ARE act inconclusive, TGFb inhibitor inconclusive
CCn1c(C)nc2cc(C(=O)N/N=C/c3ccc(O)c(O)c3O)ccc21	A549 viability inconclusive
C=CCNC(=S)Nc1ccc(OC(F)F)c(Cl)c1	Nrf2 inh inconclusive
CCn1c(C)cc(C(=O)CSc2nnnn2C2CCCC2)c1C	Nrf2 inh inconclusive
CCN1CCN(CCNC(=O)c2ccc(/C=C3\Sc4ccccc4N(Cc4ccccc4F)C3=O)cc2)CC1	HepG2 tox 14.1µM, TGFb inhibitor inconclusive
CCOC(=O)c1cc(C)n(CC2CCC(C(=O)Nc3ccc(OCC)cc3)CC2)c1C (stereo unspecified)	Nrf2 inh inconclusive, TGFb inhibitor inconclusive
Cc1ccc(C)n1-c1nnc(N2CCCC(C(=O)Nc3ccc(C(C)C)cc3)C2)s1 (stereo unspecified)	Nrf2 inh inconclusive, TGFb inhibitor 7.9µM
O=C(Nc1nc(-c2ccccn2)cs1)c1cccc(-n2cnnn2)c1	Nrf2 inh 7.31µM
COC(=O)CNC(c1ccccc1)c1cc(Br)ccc1NC(=O)CCN1CCOCC1 (stereo unspecified)	HepG2 tox 22.4µM, TGFb inhibitor 17.8µM
C=CCOc1nc2c(c(=O)n(C)c(=O)n2C)n1Cc1ccccc1Cl	Nrf2 inh inconclusive
COc1ccc2c(Sc3ccccc3)c(C(=O)NCc3cc(Br)ccc3OC)[nH]c2c1	Nrf2 inh inconclusive
CC(C)(C)c1ccc(S(=O)(=O)/N=C2\C=C(NS(=O)(=O)c3ccccc3)C(=O)c3ccccc32)cc1	TGFb inhibitor inconclusive
Cc1nnc(Sc2nc3ccccc3o2)c2ccccc12	Nrf2 ARE act inconclusive, Nrf2 inh inconclusive, TGFb inhibitor 13µM
CCOC(=O)c1[nH]c(C)c(CN(C(C)=O)c2ccc(OCC)cc2)c1C	Nrf2 inh inconclusive
CCOc1cc(-c2nc(-c3ccc(C)nc3OC)no2)cc(OCC)c1OCC	TGFb inhibitor inconclusive
O=S(=O)(c1ccccc1)c1nc(-c2ccco2)oc1Nc1ccccc1	none
Cc1ccc(S(=O)(=O)N(C)c2ccc(C(=O)Nc3ccc(C)cn3)cc2)cc1	Nrf2 inh 12µM
CCCCn1c(N)c(N(CCOC)C(=O)COC(=O)C(C)Oc2ccc(Cl)cc2)c(=O)[nH]c1=O (stereo unspecified)	none
Cc1nnc(N2C(=O)c3oc4ccccc4c(=O)c3C2c2ccco2)s1 (stereo unspecified)	none
CCC(=NNC(=O)c1ccc2c(c1)nc(C)n2CC)c1cc(F)ccc1O	Nrf2 inh 6.51µM, TGFb inhibitor inconclusive
Cc1c(C(=O)OCc2nc3scc(-c4ccccc4)c3c(=O)[nH]2)cccc1[N+](=O)[O-]	Nrf2 inh 21µM
COc1ccc(Cl)cc1C(=O)O/N=C(\N)c1ccc(Cl)cc1	Nrf2 ARE act 7.94µM, Nrf2 inh inconclusive
CCOc1ccc(/C=N/NC(=O)c2ccc3nc[nH]c3c2)cc1OC	none (no result: Nrf2 inh, A549 viability)
CC(C)Oc1cccc(C2CC(=O)Nc3cc4c(cc32)OCO4)c1 (stereo unspecified)	Nrf2 inh 16.4µM, TGFb inhibitor inconclusive
CN(C(=O)CCN1C(=O)/C(=C/c2ccc(F)cc2)SC1=S)C1CCS(=O)(=O)C1 (stereo unspecified)	none (no result: Nrf2 inh, A549 viability)
O=C1CN(C(=O)c2cccc(F)c2)C(c2ccc(F)cc2)c2cc(F)ccc2N1 (stereo unspecified)	none
C1CCCC(N2CCNCC2)CC1	none
CCOc1ccccc1NC(=O)c1cc(-c2ccncc2)nc2c(Cl)cccc12	none
O=C(Nc1ccccc1N1CCOCC1)c1ccc([N+](=O)[O-])s1	Nrf2 inh inconclusive, TGFb inhibitor 11µM
CCOCCCn1c(C)nc2c(c1=O)c1nc3ccccc3nc1n2CCC1=CCCCC1	Nrf2 inh 13µM, A549 viability inconclusive
COC(=O)c1ccc(NC(=O)c2cccc(N3C(=O)C4C5C=CC(C6CC56)C4C3=O)c2)cc1 (stereo unspecified)	Nrf2 inh 21µM, A549 viability inconclusive
O=C(NCC1CCCN1S(=O)(=O)c1cccs1)c1ccc(Cl)cc1 (stereo unspecified)	Nrf2 inh 23µM

From PubChem
